The list is not random: actives were taken first. Their share in the collection is about 2.1%.
Abeta yeast res = A-beta toxicity reversal in yeast | yeast expressing A-beta42, growth rescue, OD600, 48 h; response scale: 0% DMSO, 100% iron-clioquinol control | Potency, µM (highest dose often 46.1 µM), hits mostly activators | 410,000 tested, 0.063% active; note: nearly all actives have a fitted effect of over 55% in size
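Growth rescue measured by 600 nm absorbance after 48 h yeast culture at 30 C with compound. Values normalized between DMSO and an equimolar ferric chloride plus clioquinol control.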
TDP43 rescue = inhibitors of TDP-43 toxicity in yeast; TDP-43 expressing yeast growth rescue, BacTiter-Glo, 24 h; Potency, µM (series often up to 46.1 µM), without a hit: at the highest dose growth rescue (activation), hits mostly activators; 410,000 tested, 1.8% active; note: % of control where 0% means no effect; nearly all actives have a fitted effect of over 50% in size
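Readout is BacTiter-Glo luminescence of cell growth, so inhibitors register as activators. TDP-43-expressing yeast at OD600=0.02 in galactose medium, after raffinose pregrowth to mid-log, were incubated with compound for 24 hr at 30 deg C.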
FUS suppressor = FUS proteinopathy suppression in yeast | S. cerevisiae FUS-expressing, growth rescue, OD600, 24 h | Potency, µM (doses to about 76.6 µM), most hits filed as activators | 390,000 tested, 0.24% active | AID 1347120;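 note: plate controls were DMSO vehicle for no effect and reference control for full effect; nearly all actives have a fitted effect of over 55% in size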
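Read-out: OD at 600 nm after 24hr at 30C, reporting rescue of FUS-induced yeast toxicity. Cells at OD 0.005 in galactose (2%) minimal medium; compounds tested in a dilution series; CP55940 titration from 92uM final as control.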
aSyn rescue = rescues yeast growth from alpha-synuclein toxicity; Yeast expressing alpha-synuclein, growth rescue, BacTiter-Glo, 24 h; Potency, µM (titrated, usually from 46.1 µM), for inactives: at the top dose growth rescue (activation), usual class: activators; 370,000 tested, 0.14% active; note: % of control where 0% means no effect; nearly all actives have a fitted effect of over 65% in size
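Rescue of yeast growth: cells expressing toxic alpha-synuclein, induced in galactose at OD600 0.02, incubated with compound 24 h at 30 C. ATP luminescence quantified growth; inhibitors of toxicity appear as activators.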
An asterisk follows results filed as active; i = inactive; ? = inconclusive; / = not tested or not shown; [ ] = remark or other dose. Calls come from the whole dose curve; as a rule, active = well fitted curve in the direction sought with a large enough effect; inconclusive = small, poorly fitted or top-dose-only effect, or another doubt; inactive = no such curve, though single readings can be large; an effect the other way counts as inactive or inconclusive. Potency is the fitted concentration of half-maximal effect.

SMILES | Abeta yeast res | TDP43 rescue | FUS suppressor | aSyn rescue
COc1cccc2c1C(=O)c1c(O)c3c(c(O)c1C2=O)C[C@@](O)(C(=O)CO)C[C@@H]3O[C@H]1C[C@H](N)[C@H](O)[C@H](C)O1 | i | ? | i | 4.5µM*
CC(=O)Oc1ccc2c(c1)CCC1C2CCC2(C)C(OC(C)=O)CCC12 (stereo not drawn) | i | 32µM* | ? | -16%
O=C(CSc1n[nH]c(-c2ccccc2Cl)n1)N1CCN(c2ccccc2F)CC1 | i | ? | i | /
Cc1ccc2nc(NC(=O)CCn3c(=O)sc4ccccc43)sc2c1 | i | 20µM* | i | -5%
Cc1ccc(-c2cc(C(=O)Nc3cccnc3)c3ccccc3n2)o1 | i | -26% | 3.2µM* | 21%
CCCCc1c(-c2cccc(Br)c2)ncn1CCc1ccccc1OC | i | 25µM* | i | 3%
O=C(c1ccc(-c2ccc([N+](=O)[O-])cc2)o1)N1CCCCC1 | i | 13µM* | i | 0%
Cc1ccc(C(=O)Nc2cccc(N(C)S(C)(=O)=O)c2)cc1S(=O)(=O)Nc1ccccc1 | i | -24% | 35µM* | 10%
Cc1ccc2[nH]c(=O)c(CN(CCCO)Cc3nnnn3Cc3ccccc3)cc2c1 | / | / | / | 9%
C[C@H]1[C@@H](C(=O)N2CCCC2)CC(=O)/C(=N/OCc2ccccc2)C[C@@H]1c1ccccc1 | / | / | i | /
Nc1c2c(=O)oc(-c3ccccc3)cc2nn1-c1ccccc1 | i | 14µM* | i | 25%
CC(=O)c1ccc(NC(=O)c2nc(-c3ccccc3)n(-c3ccc(Cl)cc3)n2)cc1 | i | 7.9µM* | i | /
CC1=C(C(=O)N2CCOCC2)CC(CC(=O)NCC2CCCCC2)C(=O)N1Cc1ccc(C(C)(C)C)cc1 (stereo not drawn) | i | 25% | i | 2%
Cc1cccc(C(=O)NC(=S)Nc2c(C)n(C)n(-c3ccccc3)c2=O)c1 | i | -6% | i | 3%
O=C(CCS(=O)(=O)c1nc(-c2cccs2)cc(C(F)(F)F)n1)Nc1cc(Br)ccc1O | i | 18µM* | i | ?
CC12CN3CC(C)(CN(C1)C3c1ccc([N+](=O)[O-])o1)C2 (stereo not drawn) | i | 11µM* | i | -58%
COc1cc2c(NC3CCN(C(C)C)CC3)nc(N3CCCN(C)CC3)nc2cc1OCCOCCN(C)C | / | / | / | 8%
CCCCCCCNC(=O)C1(CC2CC(c3cccc(Br)c3)=NO2)CCN(C(=O)CCCCCBr)CC1 (stereo not drawn) | i | ? | 28µM* | 15%
Nc1c(Nc2ccccc2)c2ccccc2oc1=O | i | ? | i | 18µM*
Cc1nnc(NC(=O)c2nc(SCc3ccccc3F)ncc2Cl)s1 | i | 16µM* | ? | /
O=C(Cc1ccccc1F)Nc1ccc(SC(F)F)cc1 | i | -13%[0.397 µM] | i | 0%
O=C(O)c1ccc([N+](=O)[O-])cc1-c1cc([N+](=O)[O-])ccc1C(=O)O | i | 1% | i | 0%
O=C1c2[nH]nc(-c3ccccc3O)c2C(c2cccc(Cl)c2)N1Cc1ccco1 (stereo not drawn) | i | ? | ? | 6%
CCOc1cccc(NC(=O)C2CC(=O)N(CC)C(=Nc3ccc(F)cc3)S2)c1 (stereo not drawn) | ? | 22µM* | i | ?
CCc1cc2c(cc3c(=O)n(CC(=O)N4CCN(c5cccc(C)c5C)CC4)nc(CC)n32)s1 | i | 17% | i | /
SMILES | Abeta yeast res | TDP43 rescue | FUS suppressor | aSyn rescue
Cc1cc(OCCCCN2C(=O)NC(C)(C)C2=O)cc(C)c1Cl | i | 18µM* | i | /
C#CCOCCOCCOCCNc1nc(N2CCN(C(=O)[C@H](CC(N)=O)n3cc([C@@H](N)C(C)C)nn3)CC2)nc(N2CCN(C(=O)[C@H](CC(N)=O)n3cc([C@@H](N)C(C)C)nn3)CC2)n1 | i | 7% | i | -7%
Cc1ccc2cc3cc(C(=O)N4CCN(C(=O)c5ccco5)CC4)sc3nc2c1 | i | 13µM* | i | -1%
O=C(c1cc(-c2ccccc2Cl)on1)N1CCN(C(=O)c2ccco2)CC1 | i | ? | i | -7%
COc1ccc(NC(=O)CCS(=O)(=O)c2nc(-c3ccc4c(c3)OCO4)cc(C(F)(F)F)n2)cc1 | i | ? | i | /
CCCCn1c(N)c(-c2nc3ccccc3s2)c2c([N+](=O)[O-])nn(CC)c(=O)c21 | i | -11% | i | 2%
Cc1ccc(C)c(NC(=O)c2nc(-c3ccccc3)n(-c3ccccc3)n2)c1 | i | 18µM* | ? | -17%
CC(=O)N1N=C(c2ccco2)CC1c1ccc(C)cc1 (stereo not drawn) | i | 27% | i | 0%
COc1ccc(NC(=O)c2cc(-c3cc(F)ccc3OCC3CCCO3)n[nH]2)cc1OC (stereo not drawn) | i | -35% | ? | 0%
CC1(C(=O)NCc2ccc(Cl)cc2)CCN1C(=O)c1cccc(F)c1 (stereo not drawn) | i | ? | i | 3%
CC(C)n1nnnc1C1(C)CN(S(C)(=O)=O)CC(=O)N1Cc1cccc(C(F)(F)F)c1 (stereo not drawn) | / | / | i | /
Cc1onc(-c2c(Cl)cccc2Cl)c1/C(N)=N/OC(=O)C(C)(C)C | i | 18% | i | -15%
O=C(NCc1ccc2c(c1)OCO2)c1cnc2ccccn2c1=O | i | -10% | i | -9%
CN(CCOC(=O)c1occ2ccccc12)C1CN(Cc2cn(Cc3ccccc3Cl)nn2)S(=O)(=O)C1 (stereo not drawn) | / | / | i | /
N/C(=N\OC(=O)c1ccc(Cl)c(Cl)c1)c1cccc(CSc2ccccn2)c1 | i | 11µM* | i | -49%
O=C1CC(c2cc(Br)ccc2F)c2cc3c(cc2N1)CCC3 (stereo not drawn) | i | -24% | i | 4.5µM*
CNC(=S)Nc1ccc(C23CC4CC(CC(C4)C2)C3)cc1 | 7.1µM* | -6%[0.397 µM] | i | -7%
CCOc1ccc(NC(=O)Cn2c(=O)n(CCC(=O)NCCc3ccccc3)c(=O)c3ccccc32)cc1 | i | 7% | i | /
O=C(c1c[nH]c(C(=O)C(Cl)(Cl)Cl)c1)c1ccc(F)cc1Cl | i | 8.9µM* | i | -2%
N#C/C(=C/c1ccc(N2CCCCC2)o1)c1cccc(F)c1 | i | -25% | 32µM* | 2%
O=C(O)c1cc2ccccc2[nH]1 | i | 23% | i | 10%
O=S(=O)(c1ccc(Cl)cc1)c1snnc1-c1ccccc1 | i | ? | i | -5%
COc1ccc2c(c1OC)C(=O)N1N=C(c3ccc(Cl)cc3)CC21 (stereo not drawn) | i | 35µM* | i | 10%
COc1ccccc1S(=O)Cc1ccc(C(=O)NCCc2ccc(Cl)cc2)o1 (stereo not drawn) | i | 13% | i | 1%
CCN(CC)CCC(O)(c1ccc2c(c1)OCO2)c1cc(OC)c(OC)c(OC)c1 (stereo not drawn) | i | -14% | i | 12%
O=C(O)c1cccc2c1C(=O)c1ccc(-c3ccc(F)cc3OCc3ccccc3)cc1S2(=O)=O | i | 21% | i | 2%
COc1cc(CSc2ncc(CO)n2Cc2ccc(C)cc2)cc(OC)c1 | i | 1% | i | /
O=C(CNC(=O)c1ccccc1)OCCCOC(=O)CNC(=O)c1ccccc1 | i | 17% | / | 6%
COc1ccc(CCC(=O)NCCOc2ccc(Cl)cc2)cc1 | i | 8.9µM* | i | 2%
CCn1nnc2cc(C(=O)Nc3cc(C)ccc3C)ccc21 | i | 2% | i | /
